D1 antagonist – antagonists of human D1 dopamine receptor; activity change, negative = inhibition, % at 10 µM; 360,000 tested, 3.2% active; AID 504652; HEK293 TREx D1 cells, calcium flux, dopamine EC80; active compounds read low; P21728; in the data active = activity change below about -30%; note: % is set by controls: 0 for no effect and ±100 for the full control effect
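Kinetic fluorescence of a calcium dye serves as the read-out. D1-expressing Hek293 Trex cells, induced overnight at 30 C, are exposed to compound for 180 s before an EC80 dopamine addition, then read 180 s further.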
D1 ag – agonists of human D1 dopamine receptor | activation, % at 2 µM | 360,000 tested, 1% active | AID 504660 | P21728 | HEK293 T-REx D1 cells, calcium flux, agonist mode; note: 0% is about no effect
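Inducible HEK293 T-REx D1 cells, force-coupled to calcium signalling, were plated at 4000 cells/well with tetracycline and held overnight at 30 C. After no-wash calcium dye loading, compound-evoked calcium rise over 180 s flagged agonists.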
D1 potentiator – human D1 dopamine receptor positive modulation; P21728; HEK293 TREx D1 cells, calcium flux, dopamine EC20 potentiation; potentiation, % at 10 µM; 360,000 tested, 0.036% active; AID 504651; in the data active = potentiation above about 30%; note: 0% is about no effect
TRHR PAM – TRH receptor (human) allosteric enhancement. P34981. TRHR cells, fluo-8 calcium fluorescence, EC20 TRH enhancement. enhancement, % at 2 µM. 360,000 tested, 0.66% active. AID 493056; in the data active = enhancement above about 30%; note: 0% is about no effect
Target sequence (P34981 whole entry, looked up): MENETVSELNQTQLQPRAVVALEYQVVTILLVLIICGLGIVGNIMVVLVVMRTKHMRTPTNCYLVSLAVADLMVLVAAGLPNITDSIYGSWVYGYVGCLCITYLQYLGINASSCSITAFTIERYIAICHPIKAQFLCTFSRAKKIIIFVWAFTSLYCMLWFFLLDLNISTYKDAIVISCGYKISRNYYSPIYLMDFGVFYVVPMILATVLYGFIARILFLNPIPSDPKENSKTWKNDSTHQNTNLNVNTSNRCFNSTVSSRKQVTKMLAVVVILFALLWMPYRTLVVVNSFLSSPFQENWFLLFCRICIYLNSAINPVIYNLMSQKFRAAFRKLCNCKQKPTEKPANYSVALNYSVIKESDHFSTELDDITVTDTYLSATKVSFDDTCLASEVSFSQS
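Enhancer read-out: after compound pinning and an initial kinetic agonist-mode read, an EC20 of TRH (10 nM final) was injected and fluo-8 calcium signal (Ex 480/Em 530) followed at 1 s/cycle for 100 cycles in TRHR-expressing cells.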
TRHR agonist – activates the human TRH receptor; P34981; TRHR cells, calcium flux fluo-8, FDSS agonist mode; activation, % at 2 µM; 360,000 tested, 0.18% active; note: 0% is about no effect
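TRHR-expressing cells loaded with fluo-8 calcium dye; 23 nL library compound pin-transferred, kinetic FDSS fluorescence (Ex 480/Em 530) recorded about 180 s for agonist-induced calcium release, before a 10 nM TRH EC20 addition for potentiator mode.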
The depositor's hits bear a star; ! = not confirmed by another sample. Hits are enriched below; roughly 4.6% of the tested compounds scored in any of these assays. Cut-off read from the data, not from the text of the source, unless noted: active = activation above about 30%; inactive = the rest.

`CC1(c2ccc(Cl)cc2)NC(=O)N(CC(=O)N2CCc3ccccc3C2)C1=O` (stereo unspecified) gave D1 antagonist 28, D1 ag 32*, D1 potentiator 1, TRHR PAM 5 and TRHR agonist 4.
`Cc1cccc(C)c1NC(=O)CN(C)C(=O)CSCc1c(C)noc1C` gave D1 antagonist 18, D1 ag 0, D1 potentiator -1, TRHR PAM 13 and TRHR agonist -1.
`O=C(NNC(=O)c1ccccc1[N+](=O)[O-])Nc1ccc(Cl)cc1` gave D1 antagonist -4, D1 ag 1, D1 potentiator -2, TRHR PAM 1 and TRHR agonist 0.
Screening O=C(O)CCCN1C(=O)/C(=C/c2ccc(-c3nc4ccccc4s3)o2)SC1=S returned D1 antagonist 56, D1 ag 53*, D1 potentiator 11, TRHR PAM 17 and TRHR agonist 2.
For O=C(NCc1ccccc1Cl)c1nnc(CS(=O)(=O)c2ccccc2)o1 the results were D1 antagonist -3, D1 ag 9, D1 potentiator -10, TRHR PAM 31* and TRHR agonist 0.
Screening NC(=O)C1CCN(C(=O)COc2ccc(Nc3ccccc3)cc2)CC1 returned D1 antagonist -11, D1 ag 5, D1 potentiator -6, TRHR PAM 11 and TRHR agonist 0.
`CCOc1ccc(C(=O)Nc2cc(-c3ccccc3)no2)cc1` gave D1 antagonist -7, D1 ag 6, D1 potentiator 0, TRHR PAM 1 and TRHR agonist 1.
Screening CC(=O)Cc1nsc(NC(=O)c2ccc(-c3cc(C(F)(F)F)ccc3Cl)o2)n1 returned D1 antagonist -33*, D1 ag 2, D1 potentiator -4, TRHR PAM 0 and TRHR agonist 0.
O=C(CCn1c(=O)c2cccn2c2cccnc21)NCc1ccc(F)cc1 was read as D1 antagonist 1, D1 ag -1, D1 potentiator -5, TRHR PAM 0 and TRHR agonist 0.
CC(C)Cc1[nH]c(=O)c(C#N)c2c1COC(C)(C)C2 was read as D1 antagonist -33*, D1 ag 1, D1 potentiator -5, TRHR PAM 0 and TRHR agonist 0.
For COc1ccc(C)c2sc(N3CCCC3)nc12 the results were D1 antagonist -37*, D1 ag 0, D1 potentiator -2, TRHR PAM 13 and TRHR agonist 0.
Screening COc1ccc(CCNC(=O)c2nc(SCc3ccc(F)cc3)ncc2Cl)cc1OC returned D1 antagonist -16, D1 ag 2, D1 potentiator -1, TRHR PAM -4 and TRHR agonist 0.
`COc1ccccc1NC(=O)c1nn(C)c2c1CS(=O)(=O)c1ccccc1-2` gave D1 antagonist 8, D1 ag 3, D1 potentiator -3, TRHR PAM 10 and TRHR agonist 0.
`COc1cccc(NC(=O)CCc2ccccc2)c1` gave D1 antagonist -44*, D1 ag -2, D1 potentiator 1, TRHR PAM -1 and TRHR agonist -1.
Screening Cc1ccc(NC(=O)C2CCN(S(=O)(=O)c3ccc(Cl)c(C(F)(F)F)c3)CC2)nc1 returned D1 antagonist -39*, D1 ag 1, D1 potentiator -6, TRHR PAM -11 and TRHR agonist 0.
Screening COc1ccc(N2CC(C(=O)Nc3ccc([N+](=O)[O-])cc3Br)CC2=O)cc1 (stereo unspecified) returned D1 antagonist -5, D1 ag -1, D1 potentiator -6, TRHR PAM 0 and TRHR agonist 0.
For COc1ccc(CCNC(=O)c2cc(-c3ccccn3)nc3ccccc23)cc1 the results were D1 antagonist -35*, D1 ag 0, D1 potentiator -4, TRHR PAM -1 and TRHR agonist 0.
Cc1ccc(-c2cn(-c3ccc(Cl)cc3)c(S(=O)(=O)CC(=O)Nc3ccccc3)n2)cc1 was read as D1 antagonist 4, D1 ag 6, D1 potentiator 2, TRHR PAM 5 and TRHR agonist 1.
For COc1ccc(OC)c(C2CC(=O)N(c3cccc(C)c3)C3=C2C(=O)OC3)c1 (stereo unspecified) the results were D1 antagonist -10, D1 ag -1, D1 potentiator -4, TRHR PAM 36* and TRHR agonist 1.
Screening Cc1ccc(NC(=O)CNC(=O)N2CC(=O)Nc3ccccc32)cc1F returned D1 antagonist -2, D1 ag 3, D1 potentiator -10, TRHR PAM -4 and TRHR agonist 1.
For CCCCC[C@]12Cc3cc(OC)c(OC)cc3[C@H](O1)c1c(cc(C)oc1=O)O2 the results were D1 antagonist 1, D1 ag 1, D1 potentiator -5, TRHR PAM -4 and TRHR agonist 0.
O=C(CCCN1C(=O)S/C(=C/c2ccccc2)C1=S)Nc1ccc(C(=O)O)cc1 was read as D1 antagonist -40*, D1 ag 4, D1 potentiator -2, TRHR PAM -1 and TRHR agonist 0.
`COc1cc(C)ccc1OCCSc1nc(-c2cccc(C)c2)nc2cc(=O)[nH]n12` gave D1 antagonist -12, D1 ag 1, D1 potentiator -2, TRHR PAM -2 and TRHR agonist -1.
Screening Cc1ccc(-c2csc(N3CCN(c4cc5c(cc4Cl)nc(C)n5CCN4CCCCC4)CC3)n2)cc1 returned D1 antagonist -39*, D1 ag 1, D1 potentiator -11, TRHR PAM 2 and TRHR agonist 0.
`COC(=O)[C@H]1CCCN1C(=O)Nc1cccc(Oc2c(F)c(F)c(F)c(F)c2F)c1` gave D1 antagonist -31*, D1 ag 4, D1 potentiator -2, TRHR PAM -4 and TRHR agonist 0.
Screening CCOCCCNC(=O)C1CCCN(c2ncnc3onc(C)c23)C1 (stereo unspecified) returned D1 antagonist -20, D1 ag 9, D1 potentiator 1, TRHR PAM 5 and TRHR agonist 2.
`Cc1ccc(CCNC(=O)c2ccc3[nH]c(C)c(C)c3c2)cc1` gave D1 antagonist -44*, D1 ag 0, D1 potentiator -4, TRHR PAM -3 and TRHR agonist 0.
For CC(C)(C)OC(=O)n1cc(/C=N/NC(=O)c2ccco2)c2ccccc21 the results were D1 antagonist -5, D1 ag 3, D1 potentiator -2, TRHR PAM 31* and TRHR agonist -1.
Screening COc1ccc(C(=O)Oc2ccc3ccc(=O)oc3c2)cc1OC returned D1 antagonist -6, D1 ag 0, D1 potentiator -5, TRHR PAM -4 and TRHR agonist 0.
